# Experimental data as given in publication PMC7862700, “An all-to-all approach to the identification of sequence-specific readers for epigenetic DNA modifications on cytosine”.
# Experiments:
# Assay in all cases: DAPPL (digital affinity profiling via proximity ligation, sequencing); 10 mM Tris-HCl pH 7.5, 50 mM NaCl, 1 mM DTT, 4% glycerol, room temperature, 30 min; GST-TFs on glutathione beads, 16-mer random dsDNA library, 0.1% formaldehyde crosslink after washing; high values mean tight binding
# Details in all cases: protein: recombinant; tags: N-terminal GST; dsDNA, one strand shown
# [1] = target: T1, GABPA (Homo sapiens, UniProt Q06546 1-454)
# T1 sequence: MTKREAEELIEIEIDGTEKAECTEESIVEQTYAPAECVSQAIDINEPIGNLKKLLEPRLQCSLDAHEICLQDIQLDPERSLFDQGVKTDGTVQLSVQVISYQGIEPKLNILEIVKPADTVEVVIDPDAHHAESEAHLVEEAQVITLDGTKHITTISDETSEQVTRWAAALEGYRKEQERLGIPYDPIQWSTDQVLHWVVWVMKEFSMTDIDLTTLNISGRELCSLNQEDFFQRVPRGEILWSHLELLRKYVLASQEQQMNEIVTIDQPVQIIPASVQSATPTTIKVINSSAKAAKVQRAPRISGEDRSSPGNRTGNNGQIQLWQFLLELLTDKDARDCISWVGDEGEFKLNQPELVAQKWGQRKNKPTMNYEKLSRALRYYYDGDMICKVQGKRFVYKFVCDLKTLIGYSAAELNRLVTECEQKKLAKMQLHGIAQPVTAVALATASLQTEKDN
# How it was run: (§1)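 The binding signal reported is, for every hexamer, its read frequency for a factor over its read frequency for the tag-only sample. Reads came from pools of yeast-expressed, GST-fused human transcription factors on glutathione beads, barcoded with DNA and mixed with that sample, which were incubated with 200 nmole of a random double-stranded 16-mer DNA library in Tris/NaCl/DTT/glycerol buffer at room temperature for 30 min. After washing, the pools were crosslinked with 0.1% formaldehyde, proximity-ligated with BsaI/T4 ligase for 1 h at 37 °C, PCR-amplified and sequenced on an Illumina NextSeq500.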
# [2] = target: T2, ERG (Homo sapiens, UniProt P11308 1-479)
# T2 sequence: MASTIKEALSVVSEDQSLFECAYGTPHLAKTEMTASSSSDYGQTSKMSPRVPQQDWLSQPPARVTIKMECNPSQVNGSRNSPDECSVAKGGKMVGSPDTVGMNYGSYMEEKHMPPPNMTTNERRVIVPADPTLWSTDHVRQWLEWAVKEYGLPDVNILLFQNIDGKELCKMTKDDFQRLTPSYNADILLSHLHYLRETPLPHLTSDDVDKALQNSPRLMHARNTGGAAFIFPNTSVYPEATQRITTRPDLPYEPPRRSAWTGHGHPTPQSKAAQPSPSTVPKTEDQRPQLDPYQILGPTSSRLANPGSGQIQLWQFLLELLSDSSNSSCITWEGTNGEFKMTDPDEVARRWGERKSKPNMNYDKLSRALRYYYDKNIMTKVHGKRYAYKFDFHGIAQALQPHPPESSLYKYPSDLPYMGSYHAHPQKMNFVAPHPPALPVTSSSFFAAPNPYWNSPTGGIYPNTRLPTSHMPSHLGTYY
# How it was run: as §1
# [3] = target: ELF1 (Homo sapiens, UniProt P32519 1-619)
# ELF1, sequence (P32519 whole entry): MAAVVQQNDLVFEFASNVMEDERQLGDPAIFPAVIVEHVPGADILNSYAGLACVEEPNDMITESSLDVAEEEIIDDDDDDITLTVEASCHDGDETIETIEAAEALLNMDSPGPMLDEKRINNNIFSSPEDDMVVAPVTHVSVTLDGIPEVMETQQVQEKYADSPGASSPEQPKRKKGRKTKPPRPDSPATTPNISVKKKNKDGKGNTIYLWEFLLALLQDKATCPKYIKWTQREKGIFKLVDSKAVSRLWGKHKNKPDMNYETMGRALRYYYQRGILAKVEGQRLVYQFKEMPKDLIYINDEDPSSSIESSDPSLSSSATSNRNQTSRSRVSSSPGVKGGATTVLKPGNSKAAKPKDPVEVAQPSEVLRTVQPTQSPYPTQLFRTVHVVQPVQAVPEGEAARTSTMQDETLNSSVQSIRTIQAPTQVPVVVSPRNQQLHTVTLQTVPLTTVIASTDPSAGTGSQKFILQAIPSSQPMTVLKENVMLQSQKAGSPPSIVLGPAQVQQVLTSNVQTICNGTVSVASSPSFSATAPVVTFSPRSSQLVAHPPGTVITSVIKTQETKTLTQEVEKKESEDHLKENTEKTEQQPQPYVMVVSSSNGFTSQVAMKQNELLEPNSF
# How it was run: as §1
# [4] = target: T3, EHF (Homo sapiens, UniProt Q9NZC4 1-300)
# T3 sequence: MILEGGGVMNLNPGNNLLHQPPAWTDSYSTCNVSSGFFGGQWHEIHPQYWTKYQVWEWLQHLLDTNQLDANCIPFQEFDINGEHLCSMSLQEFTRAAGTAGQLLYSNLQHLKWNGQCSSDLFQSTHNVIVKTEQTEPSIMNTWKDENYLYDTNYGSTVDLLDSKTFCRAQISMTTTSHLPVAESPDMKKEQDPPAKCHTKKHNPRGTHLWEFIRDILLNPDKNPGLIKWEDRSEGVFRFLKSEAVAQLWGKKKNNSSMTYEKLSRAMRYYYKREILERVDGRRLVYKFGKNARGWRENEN
# How it was run: as §1
# [5] = target: SPIB (Homo sapiens, UniProt Q01892 1-262)
# SPIB, sequence (Q01892 whole entry): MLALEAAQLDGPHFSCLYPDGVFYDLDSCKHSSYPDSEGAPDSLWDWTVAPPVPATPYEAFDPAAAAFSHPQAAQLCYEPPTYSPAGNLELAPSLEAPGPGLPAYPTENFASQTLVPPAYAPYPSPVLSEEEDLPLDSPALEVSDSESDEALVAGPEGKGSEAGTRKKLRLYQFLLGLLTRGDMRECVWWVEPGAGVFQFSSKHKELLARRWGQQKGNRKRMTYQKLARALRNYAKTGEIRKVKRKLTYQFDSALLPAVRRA
# How it was run: as §1
# [6] = target: T4, FEV (Homo sapiens, UniProt Q99581 1-238)
# T4 sequence: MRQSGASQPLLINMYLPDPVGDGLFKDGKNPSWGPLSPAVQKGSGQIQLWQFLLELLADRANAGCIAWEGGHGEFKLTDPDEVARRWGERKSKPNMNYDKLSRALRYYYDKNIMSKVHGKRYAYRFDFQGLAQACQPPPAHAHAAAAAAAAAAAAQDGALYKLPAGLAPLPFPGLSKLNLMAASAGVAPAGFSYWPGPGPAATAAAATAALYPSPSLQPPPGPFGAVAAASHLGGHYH
# How it was run: as §1
# [7] = target: ETV5 (Homo sapiens, UniProt P41161 1-510)
# ETV5, sequence (P41161 whole entry): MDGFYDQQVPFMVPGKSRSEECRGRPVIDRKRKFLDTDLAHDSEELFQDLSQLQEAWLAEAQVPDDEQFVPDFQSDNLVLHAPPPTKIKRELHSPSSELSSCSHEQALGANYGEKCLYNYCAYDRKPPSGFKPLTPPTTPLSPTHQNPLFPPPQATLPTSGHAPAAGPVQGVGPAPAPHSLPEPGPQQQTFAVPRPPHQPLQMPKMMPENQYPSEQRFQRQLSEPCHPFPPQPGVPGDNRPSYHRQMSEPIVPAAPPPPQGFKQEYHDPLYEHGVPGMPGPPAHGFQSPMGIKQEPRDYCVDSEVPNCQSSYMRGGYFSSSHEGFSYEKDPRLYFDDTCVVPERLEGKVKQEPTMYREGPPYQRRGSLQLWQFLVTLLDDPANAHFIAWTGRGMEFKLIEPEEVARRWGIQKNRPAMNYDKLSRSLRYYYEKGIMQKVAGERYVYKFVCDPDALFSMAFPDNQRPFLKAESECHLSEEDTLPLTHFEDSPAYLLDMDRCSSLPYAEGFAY
# How it was run: as §1
# [8] = target: ELF4 (Homo sapiens, UniProt Q99607 1-663)
# ELF4, sequence (Q99607 whole entry): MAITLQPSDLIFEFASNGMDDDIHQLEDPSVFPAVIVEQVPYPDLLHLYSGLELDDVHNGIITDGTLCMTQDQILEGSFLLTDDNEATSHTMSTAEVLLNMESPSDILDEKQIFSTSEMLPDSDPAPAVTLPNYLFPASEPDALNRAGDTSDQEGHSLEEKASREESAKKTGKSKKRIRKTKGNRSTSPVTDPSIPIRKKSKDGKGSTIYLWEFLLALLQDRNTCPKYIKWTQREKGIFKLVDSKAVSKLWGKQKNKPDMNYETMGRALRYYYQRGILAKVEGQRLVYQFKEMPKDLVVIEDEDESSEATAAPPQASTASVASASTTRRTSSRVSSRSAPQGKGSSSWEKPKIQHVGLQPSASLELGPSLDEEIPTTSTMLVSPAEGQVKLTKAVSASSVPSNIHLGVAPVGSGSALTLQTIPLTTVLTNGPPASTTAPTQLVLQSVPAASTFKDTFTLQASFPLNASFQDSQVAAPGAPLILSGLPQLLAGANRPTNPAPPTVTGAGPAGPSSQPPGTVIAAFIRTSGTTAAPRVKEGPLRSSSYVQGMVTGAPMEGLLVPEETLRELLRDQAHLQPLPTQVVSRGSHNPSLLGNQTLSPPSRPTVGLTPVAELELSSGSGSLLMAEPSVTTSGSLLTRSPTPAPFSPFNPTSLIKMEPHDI
# How it was run: as §1
# [9] = target: T5, ELK4 (Homo sapiens, UniProt P28324-2 1-405)
# T5 sequence: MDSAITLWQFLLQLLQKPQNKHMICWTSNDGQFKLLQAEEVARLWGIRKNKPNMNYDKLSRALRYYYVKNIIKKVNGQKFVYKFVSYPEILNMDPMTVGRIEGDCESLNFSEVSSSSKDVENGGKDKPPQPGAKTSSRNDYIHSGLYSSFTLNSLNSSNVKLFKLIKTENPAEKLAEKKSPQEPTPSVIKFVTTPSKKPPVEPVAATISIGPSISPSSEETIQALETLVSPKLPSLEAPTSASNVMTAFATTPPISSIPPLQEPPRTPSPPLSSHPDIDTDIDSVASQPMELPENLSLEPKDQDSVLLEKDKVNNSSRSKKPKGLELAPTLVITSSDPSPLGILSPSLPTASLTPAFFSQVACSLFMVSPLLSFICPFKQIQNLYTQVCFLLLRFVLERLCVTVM
# How it was run: as §1
# [10] = target: T6, ETV2 (Homo sapiens, UniProt O00321 1-342)
# T6 sequence: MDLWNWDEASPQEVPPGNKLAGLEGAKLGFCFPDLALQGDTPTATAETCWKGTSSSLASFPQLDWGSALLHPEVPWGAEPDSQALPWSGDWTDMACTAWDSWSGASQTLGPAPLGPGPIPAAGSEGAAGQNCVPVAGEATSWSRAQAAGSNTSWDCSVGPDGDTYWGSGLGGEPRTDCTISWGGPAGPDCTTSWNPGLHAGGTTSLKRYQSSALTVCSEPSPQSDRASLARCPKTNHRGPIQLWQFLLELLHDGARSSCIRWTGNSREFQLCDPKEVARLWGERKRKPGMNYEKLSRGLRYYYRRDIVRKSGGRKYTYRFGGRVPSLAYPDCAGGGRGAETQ
# How it was run: as §1
# [11] = target: T7, ELF3 (Homo sapiens, UniProt P78545 1-371)
# T7 sequence: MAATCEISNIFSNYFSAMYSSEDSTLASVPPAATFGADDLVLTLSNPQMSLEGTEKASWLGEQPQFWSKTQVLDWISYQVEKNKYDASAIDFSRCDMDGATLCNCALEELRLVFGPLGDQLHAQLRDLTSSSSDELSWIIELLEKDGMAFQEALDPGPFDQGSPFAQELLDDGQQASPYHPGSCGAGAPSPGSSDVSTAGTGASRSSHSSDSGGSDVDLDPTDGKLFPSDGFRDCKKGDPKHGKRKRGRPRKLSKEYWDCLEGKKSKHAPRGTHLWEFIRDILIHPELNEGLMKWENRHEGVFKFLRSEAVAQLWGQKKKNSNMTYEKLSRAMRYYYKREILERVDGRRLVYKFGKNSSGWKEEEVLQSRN
# How it was run: as §1
# [12] = target: ETV1 (Homo sapiens, UniProt P50549 1-477)
# ETV1, sequence (P50549 whole entry): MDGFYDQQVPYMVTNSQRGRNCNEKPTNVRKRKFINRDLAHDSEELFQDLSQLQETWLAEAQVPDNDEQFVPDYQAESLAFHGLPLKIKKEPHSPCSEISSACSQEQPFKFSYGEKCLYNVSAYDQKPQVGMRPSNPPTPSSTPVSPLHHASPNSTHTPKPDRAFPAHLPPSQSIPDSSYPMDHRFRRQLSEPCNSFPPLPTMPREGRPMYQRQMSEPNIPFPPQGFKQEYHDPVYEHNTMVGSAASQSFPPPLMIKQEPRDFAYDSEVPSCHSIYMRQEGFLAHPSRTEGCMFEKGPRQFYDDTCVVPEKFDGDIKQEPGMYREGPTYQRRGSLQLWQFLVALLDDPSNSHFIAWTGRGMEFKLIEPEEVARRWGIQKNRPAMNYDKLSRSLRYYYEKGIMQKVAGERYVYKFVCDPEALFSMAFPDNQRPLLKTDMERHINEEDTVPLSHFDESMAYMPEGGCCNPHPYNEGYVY
# How it was run: as §1
# [13] = target: T8, ERF (Homo sapiens, UniProt P50548 1-548)
# T8 sequence: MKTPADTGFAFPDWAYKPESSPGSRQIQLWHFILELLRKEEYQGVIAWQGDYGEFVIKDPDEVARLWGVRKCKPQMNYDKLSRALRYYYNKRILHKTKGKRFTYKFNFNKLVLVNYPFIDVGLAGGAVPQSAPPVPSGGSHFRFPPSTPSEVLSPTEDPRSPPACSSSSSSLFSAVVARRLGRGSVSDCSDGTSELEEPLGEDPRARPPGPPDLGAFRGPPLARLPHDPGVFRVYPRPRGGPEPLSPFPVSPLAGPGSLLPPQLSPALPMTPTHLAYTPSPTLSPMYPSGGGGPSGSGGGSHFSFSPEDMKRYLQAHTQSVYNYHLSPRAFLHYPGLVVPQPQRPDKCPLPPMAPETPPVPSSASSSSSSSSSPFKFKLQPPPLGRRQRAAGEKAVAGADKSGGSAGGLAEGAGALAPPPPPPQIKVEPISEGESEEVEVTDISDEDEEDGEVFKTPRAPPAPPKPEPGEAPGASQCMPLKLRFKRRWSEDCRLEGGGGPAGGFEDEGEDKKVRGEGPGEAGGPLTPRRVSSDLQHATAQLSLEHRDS
# How it was run: as §1
# [14] = target: T9, ETV3L (Homo sapiens, UniProt Q6ZN32 1-361)
# T9 sequence: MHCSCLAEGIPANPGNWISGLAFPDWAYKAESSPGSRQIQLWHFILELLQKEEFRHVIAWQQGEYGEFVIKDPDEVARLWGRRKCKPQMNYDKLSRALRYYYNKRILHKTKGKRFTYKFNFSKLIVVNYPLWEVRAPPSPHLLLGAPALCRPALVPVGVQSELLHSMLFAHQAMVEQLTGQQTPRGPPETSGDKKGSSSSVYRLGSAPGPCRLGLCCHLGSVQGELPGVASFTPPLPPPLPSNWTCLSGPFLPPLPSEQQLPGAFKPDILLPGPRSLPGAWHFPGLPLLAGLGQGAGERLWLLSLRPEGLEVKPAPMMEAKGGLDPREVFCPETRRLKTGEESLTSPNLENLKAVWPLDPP
# How it was run: as §1
# [15] = target: T10, SPDEF (Homo sapiens, UniProt O95238 1-335)
# T10 sequence: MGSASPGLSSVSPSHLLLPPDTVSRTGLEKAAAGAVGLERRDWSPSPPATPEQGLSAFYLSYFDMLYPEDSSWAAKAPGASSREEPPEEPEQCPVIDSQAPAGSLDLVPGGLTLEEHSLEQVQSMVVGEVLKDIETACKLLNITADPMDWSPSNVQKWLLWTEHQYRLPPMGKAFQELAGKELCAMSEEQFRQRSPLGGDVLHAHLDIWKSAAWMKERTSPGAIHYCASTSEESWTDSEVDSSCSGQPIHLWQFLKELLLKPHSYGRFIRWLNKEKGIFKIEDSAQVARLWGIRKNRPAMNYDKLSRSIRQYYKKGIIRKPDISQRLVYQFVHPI
# How it was run: as §1
# [16] = target: T11, ETV7 (Homo sapiens, UniProt Q9Y603 1-341)
# T11 sequence: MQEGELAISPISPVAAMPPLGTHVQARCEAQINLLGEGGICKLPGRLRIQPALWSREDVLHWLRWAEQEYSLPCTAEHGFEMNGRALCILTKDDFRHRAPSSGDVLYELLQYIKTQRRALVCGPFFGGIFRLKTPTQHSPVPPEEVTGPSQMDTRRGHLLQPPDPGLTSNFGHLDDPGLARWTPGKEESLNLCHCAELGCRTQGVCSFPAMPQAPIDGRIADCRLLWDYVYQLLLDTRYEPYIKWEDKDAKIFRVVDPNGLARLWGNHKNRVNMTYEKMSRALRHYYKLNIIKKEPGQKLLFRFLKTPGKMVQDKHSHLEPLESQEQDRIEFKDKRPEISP
# How it was run: as §1
# [17] = target: ETV6 (Homo sapiens, UniProt P41212 1-452)
# ETV6, sequence (P41212 whole entry): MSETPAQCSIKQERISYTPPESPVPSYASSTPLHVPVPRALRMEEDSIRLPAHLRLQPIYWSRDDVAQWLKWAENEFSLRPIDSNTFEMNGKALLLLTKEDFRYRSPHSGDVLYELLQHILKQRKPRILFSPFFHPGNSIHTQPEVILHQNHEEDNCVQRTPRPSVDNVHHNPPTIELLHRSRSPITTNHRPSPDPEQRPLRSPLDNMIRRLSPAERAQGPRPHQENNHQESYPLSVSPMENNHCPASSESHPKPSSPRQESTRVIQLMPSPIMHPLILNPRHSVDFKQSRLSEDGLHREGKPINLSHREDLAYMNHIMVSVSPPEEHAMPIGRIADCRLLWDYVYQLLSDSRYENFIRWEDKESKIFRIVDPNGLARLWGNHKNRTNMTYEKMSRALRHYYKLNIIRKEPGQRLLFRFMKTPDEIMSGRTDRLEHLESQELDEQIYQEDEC
# How it was run: as §1
# [18] = target: T12, ETS2 (Homo sapiens, UniProt P15036 1-469)
# T12 sequence: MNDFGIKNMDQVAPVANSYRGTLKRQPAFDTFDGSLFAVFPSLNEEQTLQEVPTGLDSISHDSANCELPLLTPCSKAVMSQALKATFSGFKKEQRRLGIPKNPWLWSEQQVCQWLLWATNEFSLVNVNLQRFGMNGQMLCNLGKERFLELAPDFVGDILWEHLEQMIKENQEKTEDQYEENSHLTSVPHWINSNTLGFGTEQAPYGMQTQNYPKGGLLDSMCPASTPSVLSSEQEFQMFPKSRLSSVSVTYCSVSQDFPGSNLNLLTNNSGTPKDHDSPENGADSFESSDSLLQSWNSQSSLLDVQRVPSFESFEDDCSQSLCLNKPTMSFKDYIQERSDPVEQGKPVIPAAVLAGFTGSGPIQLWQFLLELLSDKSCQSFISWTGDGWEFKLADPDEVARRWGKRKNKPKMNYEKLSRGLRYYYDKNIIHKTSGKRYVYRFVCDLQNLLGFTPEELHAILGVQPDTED
# How it was run: as §1
Sequence,binding signal [1],binding signal [2],binding signal [3],binding signal [4],binding signal [5],binding signal [6],binding signal [7],binding signal [8],binding signal [9],binding signal [10],binding signal [11],binding signal [12],binding signal [13],binding signal [14],binding signal [15],binding signal [16],binding signal [17],binding signal [18]
CATAAT,"1.01 fold enrichment (6-mer frequency, TF over GST control)","1.1 fold enrichment (6-mer frequency, TF over GST control)","1.02 fold enrichment (6-mer frequency, TF over GST control)","1.13 fold enrichment (6-mer frequency, TF over GST control)","1.04 fold enrichment (6-mer frequency, TF over GST control)","1.01 fold enrichment (6-mer frequency, TF over GST control)","1.09 fold enrichment (6-mer frequency, TF over GST control)","1.01 fold enrichment (6-mer frequency, TF over GST control)","1.03 fold enrichment (6-mer frequency, TF over GST control)","1 fold enrichment (6-mer frequency, TF over GST control)","1.01 fold enrichment (6-mer frequency, TF over GST control)","1.05 fold enrichment (6-mer frequency, TF over GST control)","1.02 fold enrichment (6-mer frequency, TF over GST control)","1.01 fold enrichment (6-mer frequency, TF over GST control)","1 fold enrichment (6-mer frequency, TF over GST control)","1.02 fold enrichment (6-mer frequency, TF over GST control)","1.07 fold enrichment (6-mer frequency, TF over GST control)",
TCACGG,,"1.02 fold enrichment (6-mer frequency, TF over GST control)","1.06 fold enrichment (6-mer frequency, TF over GST control)","1.08 fold enrichment (6-mer frequency, TF over GST control)",,,"1.04 fold enrichment (6-mer frequency, TF over GST control)",,"1.02 fold enrichment (6-mer frequency, TF over GST control)",,,"1.09 fold enrichment (6-mer frequency, TF over GST control)","1.06 fold enrichment (6-mer frequency, TF over GST control)","1.02 fold enrichment (6-mer frequency, TF over GST control)","1.1 fold enrichment (6-mer frequency, TF over GST control)","1.04 fold enrichment (6-mer frequency, TF over GST control)","1.05 fold enrichment (6-mer frequency, TF over GST control)","1.04 fold enrichment (6-mer frequency, TF over GST control)"
